{"source": "PubChem BioAssay (NCI)", "note": "Several values for one entry are separate records, joined by “and”; a condition that tells them apart may be missing. Equal entries are not always repeated. About 83,000 compounds went through this panel and 20% of them were active in at least one assay; those are over-represented in the sample as a whole.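 Treatment: one concentration, 48 hours, 96-well format. Scoring: percent growth, with anything below 10 considered active.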 Unmarked numbers belong to inactive results. Activity calls are given as the source filed them.", "data": [{"test_system": "MDA-MB-468 breast", "assay": "NCI-60 one-dose screen, 48 h (100 = growth as untreated, 0 = no growth, -100 = all killed)", "settings": "10 µM unless noted", "values": [{"smiles": "CC1(O)COCCCCOc2c(CN)cccc2NC(=O)c2nc(cnc2N)-c2ccc(cc2)S(=O)(=O)C(C)(C)C1", "note": "(configuration not stated)", "growth": "-35.1% (active)"}, {"smiles": "N#Cc1nc(-c2ccc(F)cc2)oc1S(=O)(=O)N1CCCCC1", "growth": "52.7%"}, {"smiles": "CC(C)=C1C=C2CC[C@@H]3[C@](C)(CCC[C@@]3(C)C(=O)O)[C@H]2CC1", "growth": "0.17% (active)"}, {"smiles": "O=C(CCc1nnc(CN(c2ccccc2)c2ccccc2)o1)c1nc2ccccc2[nH]1", "growth": "89.1%"}, {"smiles": "COc1ccc(Oc2nc(Nc3ccc(N4CCOCC4)cc3)ncc2NC(=O)c2cccc(C(F)(F)F)c2)cc1", "growth": "93%"}, {"smiles": "COc1cc(/C=C2\\CN(S(=O)(=O)c3ccccc3)C/C(=C\\c3cc(CN4CCCC4)c(O)c(OC)c3)C2=O)cc(CN2CCCC2)c1O", "growth": "-32.1% (active)"}, {"smiles": "CC[n+]1c(/C=C/c2ccc(N3CCCC3)cc2)cccc1/C=C/c1ccc(N2CCCC2)cc1", "growth": "-85.8% (active)"}, {"smiles": "COc1ccc(-n2sc(=O)n(Cc3ccc(COC(=O)C(C)c4ccc(CC(C)C)cc4)cc3)c2=O)cc1", "note": "(configuration not stated)", "growth": "-46.1% (active)"}, {"smiles": "O=[N+]([O-])c1ccc(-c2cc3c(Nc4ccc(OCc5cccc(Cl)c5)c(Cl)c4)ncnc3s2)cc1", "growth": "56.2%"}, {"smiles": "CCN(CC)CCNC(=O)c1ccc(-c2nc3ccc4[nH]ncc4c3c3c2CCCC3)cc1", "growth": "17.4%"}, {"smiles": "O=C1OC2(c3ccccc31)c1ccc(O)c(O)c1Oc1c2ccc(O)c1O", "growth": "96.8% and 113%"}, {"smiles": "COc1cc(/C=C/C(=O)c2nc3cc(F)ccc3nc2C)cc(OC)c1OC", "growth": "23.6%"}, {"smiles": "CSc1cc(SC)ncn1", "growth": "108%"}, {"smiles": "CC1=C(/C=C/C(C)=C/C=C/C(C)=C/CO)C(C)(C)CCC1", "growth": "103%"}, {"smiles": "COc1ccc(C(=O)CSc2nc3c(c(Nc4ccc(S(N)(=O)=O)cc4)n2)CCCC3)cc1", "growth": "108%"}, {"smiles": "O=C(O)c1c[nH]c2ccccc2c1=O", "growth": "114%"}, {"smiles": "NS(=O)(=O)c1ccc(-n2nc(C(=O)N/N=C\\c3ccc(F)cc3)cc2-c2ccc(Cl)cc2)cc1", "growth": "112%"}, {"smiles": "COC(OC)c1ccccc1", "growth": "107%"}, {"smiles": "O=C(CN1CCN(c2cc3c(cc2F)c(=O)c(C(=O)O)cn3C2CC2)CC1)Nc1ccc(Cl)cc1", "growth": "86% and 91.1%"}, {"smiles": "O=C1c2cccc3cccc(c23)C(=O)N1CC#Cc1ccc2c3c(cccc13)C(=O)N(CCN1CCNCC1)C2=O", "growth": "111%"}, {"smiles": "CCCN(CCC)C(=O)c1ccc(C)cc1", "growth": "96.3%"}, {"smiles": "N#Cc1c(-c2ccc(F)cc2)nc(N=Nc2c(O)[nH]c3ccccc23)nc1N1CCOCC1", "growth": "59.1%"}, {"smiles": "CCSc1ncnc2c1ncn2C1OC(CO)C(O)C1O", "note": "(configuration not stated)", "growth": "15.8%"}, {"smiles": "COc1cc(/C=N/n2c(CN3CCOCC3)nc3ccccc3c2=O)cc(OC)c1OC", "growth": "109%"}, {"smiles": "CCOC(=O)C1=C(C)N=c2s/c(=C\\c3cc(Cl)ccc3O)c(=O)n2C1c1ccc(OC)cc1", "note": "(configuration not stated)", "growth": "94.8%"}, {"smiles": "FCOC(C(F)(F)F)C(F)(F)F", "growth": "108%"}, {"smiles": "COc1cc(C(=O)c2cc(C)c3[nH]c4ccc(Cl)cc4c3c2C)cc(OC)c1OC", "growth": "-13.2% (active)"}]}]}
